The whole screen tested about 5,500 compounds, of which about 2,000 (36%) were called active. Another 18% or so got no clear call; they are omitted. Rule as the data show it: active = normalized growth mostly below about 0.91 (no sharp cut-off); inconclusive = no clear call, values can overlap the other calls; inactive = mostly above about 0.92. The list shows a part of the results.
Experiment: chemical genetic growth profiling, strain panel (AID 1159580);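 also: tested at 20 µM; growth read once vehicle control cultures reached saturation at 30 °C; 1 = growth at the plate median or of vehicle wells; lower values mean less growth of the strain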
Settings: growth OD

Measured: normalized growth

C[C@@H]1O[C@@H](O[C@H]2C[C@@H](O)[C@]3(CO)C4C(CC[C@]3(O)C2)[C@@]2(O)CC[C@H](C3=CC(=O)OC3)[C@@]2(C)C[C@H]4O)[C@H](O)[C@H](O)[C@H]1O (some centres not stated)
inactive: S. cerevisiae deletion strains, locus YKL009W, strain mrt4, stronger effect = lower value 0.991 | S. cerevisiae deletion strains, locus YKL068W, stronger effect = lower value 0.998 | S. cerevisiae deletion strains, locus YKL085W, strain MDH1 (second series), stronger effect = lower value 0.993 | S. cerevisiae deletion strains, locus YKL085W, strain MDH1, stronger effect = lower value 0.993 | S. cerevisiae deletion strains, locus YKL160W, strain elf1, stronger effect = lower value 0.993 | S. cerevisiae deletion strains, locus YKR001C, strain vps1, stronger effect = lower value 1.01 | S. cerevisiae deletion strains, locus YKR026C, strain gcn3, stronger effect = lower value 1.02 | S. cerevisiae deletion strains, locus YKR091W, strain srl3, stronger effect = lower value 1.01 | S. cerevisiae deletion strains, locus YLL001W, strain dnm1, stronger effect = lower value 1.03 | S. cerevisiae deletion strains, locus YLL026W, stronger effect = lower value 1.03 | S. cerevisiae deletion strains, locus YLL041C, strain sdh2, stronger effect = lower value 1.01 | S. cerevisiae deletion strains, locus YLR027C, strain aat2, stronger effect = lower value 1.01 | S. cerevisiae deletion strains, locus YLR039C, strain RIC1, stronger effect = lower value 1.09 | S. cerevisiae deletion strains, locus YLR058C, strain SHM2, stronger effect = lower value 1.02 | S. cerevisiae deletion strains, locus YLR102C, strain apc9, stronger effect = lower value 0.997 | S. cerevisiae deletion strains, locus YLR113W, strain HOG1, stronger effect = lower value 1.01 | S. cerevisiae deletion strains, locus YLR221C, strain rsa3, stronger effect = lower value 1.02 | S. cerevisiae deletion strains, locus YLR258W, strain gsy2, stronger effect = lower value 1.02 | S. cerevisiae deletion strains, locus YLR262C, strain YPT6 (second series), stronger effect = lower value 1.02 | S. cerevisiae deletion strains, locus YLR262C, strain YPT6, stronger effect = lower value 1.09 | S. cerevisiae deletion strains, locus YLR268W, strain sec22, stronger effect = lower value 0.98 | S. cerevisiae deletion strains, locus YLR320W, strain mms22, stronger effect = lower value 1.03 | S. cerevisiae deletion strains, locus YLR330W, strain CHS5, stronger effect = lower value 1.01 | S. cerevisiae deletion strains, locus YLR342W, strain FKS1 (second series), stronger effect = lower value 1.04 | S. cerevisiae deletion strains, locus YLR342W, strain FKS1, stronger effect = lower value 1.02 | S. cerevisiae deletion strains, locus YLR357W, strain rsc2, stronger effect = lower value 1.01 | S. cerevisiae deletion strains, locus YLR370C, strain arc18, stronger effect = lower value 1.05 | S. cerevisiae deletion strains, locus YLR371W, strain rom2, stronger effect = lower value 0.989 | S. cerevisiae deletion strains, locus YLR384C, strain iki3, stronger effect = lower value 1.02 | S. cerevisiae deletion strains, locus YLR418C, strain cdc73, stronger effect = lower value 0.971 | S. cerevisiae deletion strains, locus YML016C, strain PPZ1, stronger effect = lower value 1.02 | S. cerevisiae deletion strains, locus YML032C, strain rad52, stronger effect = lower value 0.997 | S. cerevisiae deletion strains, locus YML120C, strain ndi1, stronger effect = lower value 1.04 | S. cerevisiae deletion strains, locus YML124C, strain tub3, stronger effect = lower value 0.987 | S. cerevisiae deletion strains, locus YMR058W, strain fet3, stronger effect = lower value 1.02 | S. cerevisiae deletion strains, locus YMR078C, strain ctf18, stronger effect = lower value 0.981 | S. cerevisiae deletion strains, locus YMR125W, strain sto1, stronger effect = lower value 1.02 | S. cerevisiae deletion strains, locus YMR129W, stronger effect = lower value 1.02 | S. cerevisiae deletion strains, locus YMR205C, strain PFK2, stronger effect = lower value 0.995 | S. cerevisiae deletion strains, locus YMR223W, strain ubp8, stronger effect = lower value 0.998 | S. cerevisiae deletion strains, locus YMR231W, strain pep5, stronger effect = lower value 1.02 | S. cerevisiae deletion strains, locus YMR263W, strain SAP30, stronger effect = lower value 1.01 | S. cerevisiae deletion strains, locus YMR307W, strain GAS1, stronger effect = lower value 1.17 | S. cerevisiae deletion strains, locus YNL067W, strain RPL9B, stronger effect = lower value 1.01 | S. cerevisiae deletion strains, locus YNL071W, strain lat1, stronger effect = lower value 1.03 | S. cerevisiae deletion strains, locus YNL183C, strain NPR1, stronger effect = lower value 0.963 | S. cerevisiae deletion strains, locus YNL209W, strain ssb2, stronger effect = lower value 1.02 | S. cerevisiae deletion strains, locus YNL233W, strain BNI4, stronger effect = lower value 1.03 | S. cerevisiae deletion strains, locus YNL248C, strain rpa49, stronger effect = lower value 0.985 | S. cerevisiae deletion strains, locus YNL250W, strain rad50, stronger effect = lower value 1.02 | S. cerevisiae deletion strains, locus YNL271C, strain bni1, stronger effect = lower value 0.985 | S. cerevisiae deletion strains, locus YNL298W, strain CLA4, stronger effect = lower value 0.996 | S. cerevisiae deletion strains, locus YNL307C, strain MCK1, stronger effect = lower value 0.999 | S. cerevisiae deletion strains, locus YNL322C, strain KRE1 (second series), stronger effect = lower value 1.01 | S. cerevisiae deletion strains, locus YNL322C, strain KRE1, stronger effect = lower value 1.02 | S. cerevisiae deletion strains, locus YNR049C, strain mso1, stronger effect = lower value 1.03 | S. cerevisiae deletion strains, locus YNR052C, strain pop2, stronger effect = lower value 0.981 | S. cerevisiae deletion strains, locus YOL006C, strain TOP1, stronger effect = lower value 1.03 | S. cerevisiae deletion strains, locus YOL012C, strain htz1 0.899 | S. cerevisiae deletion strains, locus YOL147C, strain pex11, stronger effect = lower value 0.997 | S. cerevisiae deletion strains, locus YOR001W, strain rrp6, stronger effect = lower value 1.05 | S. cerevisiae deletion strains, locus YOR061W, strain CKA2, stronger effect = lower value 1.02 | S. cerevisiae deletion strains, locus YOR069W, strain VPS5, stronger effect = lower value 1.02 | S. cerevisiae deletion strains, locus YOR070C, strain gyp1, stronger effect = lower value 1.03 | S. cerevisiae deletion strains, locus YOR080W, strain dia2, stronger effect = lower value 1.03 | S. cerevisiae deletion strains, locus YOR083W, strain WHI5, stronger effect = lower value 0.985 | S. cerevisiae deletion strains, locus YOR106W, strain vam3, stronger effect = lower value 1.01 | S. cerevisiae deletion strains, locus YOR136W, strain idh2, stronger effect = lower value 0.987 | S. cerevisiae deletion strains, locus YOR144C, strain elg1, stronger effect = lower value 0.983 | S. cerevisiae deletion strains, locus YOR184W, strain ser1, stronger effect = lower value 1.01 | S. cerevisiae deletion strains, locus YOR231W, strain MKK1, stronger effect = lower value 1.02 | S. cerevisiae deletion strains, locus YOR265W, strain rbl2, stronger effect = lower value 1.01 | S. cerevisiae deletion strains, locus YOR270C, strain vph1, stronger effect = lower value 1.05 | S. cerevisiae deletion strains, locus YOR290C, strain snf2, stronger effect = lower value 1.04 | S. cerevisiae deletion strains, locus YOR316C, strain cot1, stronger effect = lower value 0.989 | S. cerevisiae deletion strains, locus YPL051W, strain arl3, stronger effect = lower value 1.01 | S. cerevisiae deletion strains, locus YPL078C, strain atp4, stronger effect = lower value 1.02 | S. cerevisiae deletion strains, locus YPL106C, strain sse1, stronger effect = lower value 1.03 | S. cerevisiae deletion strains, locus YPL240C, strain hsp82, stronger effect = lower value 1.03 | S. cerevisiae deletion strains, locus YPL241C, strain CIN2, stronger effect = lower value 1.01 | S. cerevisiae deletion strains, locus YPL256C, strain CLN2, stronger effect = lower value 1.03 | S. cerevisiae deletion strains, locus YPR119W, strain clb2, stronger effect = lower value 0.986 | S. cerevisiae deletion strains, locus YPR141C, strain kar3, stronger effect = lower value 0.989 | S. cerevisiae deletion strains, locus YPR163C, strain tif3, stronger effect = lower value 0.988 | S. cerevisiae deletion strains, locus YPR167C, strain met16, stronger effect = lower value 0.99 | S. cerevisiae deletion strains, strain wtn01, stronger effect = lower value 0.976 | S. cerevisiae strains, strain wild type, stronger effect = lower value 1.02

Source: PubChem BioAssay AID1159580 (chemical genetic matrix, 2015)
